Results as given in PubChem BioAssay.

experiment: DUSP6 inhibitors restoring Erk phosphorylation by chemical complementation, primary imaging in DUSP6-transfected HeLa (AID 609); conditions: HeLa MKP-3 transfected, phospho-Erk imaging KS statistic; measured here: cell density z-score; at 10 µM; cells stimulated with TPA for 15 min

Row | Structure (SMILES) | z-score
1 | CC(=O)C1(C)OC(N)=C(C#N)C(c2ccccc2)C1(C#N)C#N (stereo not given) | 0.834
2 | CCCCOc1ccccc1/C=c1/sc2nc(-c3oc4ccccc4c3C)nn2c1=O | 0.907
3 | CCCOc1ccc(/C(O)=C2/C(=O)C(=O)N(CCN(C)C)C2c2ccncc2)cc1 (stereo not given) | 1.88
4 | Cc1onc(-c2ccccc2Cl)c1C(=O)N1CCN(c2nc3ccccc3s2)CC1 | 1.76
5 | COc1ccc2oc(=O)c(-c3nc(C)cs3)cc2c1 | -0.969
6 | CCOC(=O)CSc1nc(NC#N)nc(N(CC)CC)n1 | -0.121
7 | CCOc1ccc(/C(O)=C2/C(=O)C(=O)N(CCN(C)C)C2c2ccccc2)cc1Cl (stereo not given) | 2.52
8 | CCCCOC(=O)Nc1ccc(S(=O)(=O)Nc2nc(C)cc(C)n2)cc1 | 0.944
9 | COc1ccc(C=NCCC2(O)CC(C)N(C)CC2C)cc1 (stereo not given) | 0.907
10 | Cc1ccc(C(C)C)c(OCCNc2nc3c(c(=O)n(C)c(=O)n3C)n2C)c1 | -0.12
11 | CCOC(=O)CCc1c(C)c(C#N)c2nc3ccccc3n2c1-n1ccnc1C | -0.341
12 | C=CCSc1nc(C)c(CC=C)c(=O)[nH]1 | 0.711
13 | CC1C[C@@]2(NC(=O)NC2=O)C(C)CN1C (stereo not given in full) | 1.06
14 | Cc1nnc(C)n1/N=C/c1cc(Br)cc(Br)c1O | 0.57
15 | Clc1ccc2[nH]c3c(NCCN4CCOCC4)ncnc3c2c1 | -1.3
16 | Cc1cc(C)n(CC(=O)N2c3ccccc3Sc3ccccc32)n1 | 0.655
17 | Cn1c(NCC(O)c2ccccc2)nc2c1c(=O)n(Cc1ccc(Cl)c(Cl)c1)c(=O)n2C (stereo not given) | 0.306
18 | COc1ccccc1-c1nn2c(-c3ccco3)nnc2s1 | 0.365
19 | CCCCNC(=O)c1c(N)n(/N=C/c2cccnc2)c2nc3ccccc3nc12 | 1.68
20 | CCOc1ccc(C2C(C(=O)c3ccc(C)o3)=C(O)C(=O)N2CCCN(CC)CC)cc1 (stereo not given) | 1.15
